Growth data for 17 molecules are collected here from PubChem BioAssay (NCI).

About 83,000 compounds went through this panel and 20% of them were active in at least one assay; those are over-represented in the sample as a whole.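 Growth was measured after 48 h exposure to one concentration of compound in 96-well plates. Values under 10 count as active.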 Unmarked numbers belong to inactive results. Activity calls are given as the source filed them.

Common to all, as to assay: NCI-60 one-dose screen, 48 h (100 = growth as untreated, 0 = no growth, -100 = all killed)
Holding throughout (conditions): 10 µM unless noted

Assay [1] deals with T-47D breast.
Assay [2] relates to BT-549 breast.
For assay [3], the system named is MDA-MB-435 melanoma.
In assay [4] the test system is SW-620 colon.
Assay [5] has as its system MCF7 breast.
The subject of assay [6] is HCT-116 colon.
Assay [7] deals with HCC-2998 colon.
The test system of assay [8] is KM12 colon.

On to `COc1ccc(-c2c(N)n[nH]c2-c2cc3c(c(OC)c2OC)OCO3)cc1`, for which the growth in assay [1] was 106%; in assay [2] it was 101%; in assay [3] it was 106%; in assay [4], 101%; in assay [5] it was 101%; in assay [6], 94.1%. Also, the growth in assay [7] was 106%; in assay [8], 99.9%.
`C=C[C@@H]1C[C@H](O)Cc2ccccc2N1`: the growth in assay [1] is 118%; in assay [2], 113%; in assay [3], 107%; in assay [4], 105%; in assay [5], 105%; in assay [6], 113%. In addition, the growth is 99.6% in assay [7] and 109% in assay [8].
Take `O=C(c1ccccc1)C1OC1c1ccc([N+](=O)[O-])cc1` (centres undefined): the growth is 52.6% in assay [1]; 68.5% in assay [2]; 39% in assay [3]; 9.23% (active) in assay [4]; 64.1% in assay [5]; 13.7% in assay [6]. Besides, the figures for the growth in assay [7] and in assay [8] were 115% and 62.6%, respectively.
On to `C=C1CC2(OC1=O)C(=O)N(CCCN1C(=O)C3(CC(=C)C(=O)O3)c3ccccc31)c1ccccc12` (centres undefined), for which the growth in assay [1] is 4.15% (active); in assay [2], 33.5%; in assay [3], -17.1% (active); in assay [4] it was -67.4% (active); in assay [5] it was -18.9% (active); in assay [6], -8.31% (active). Moreover, the results for the growth in assay [7] and in assay [8] were 86.2% and 72.9%, respectively.
`COc1cccc(CC(C)=C(c2ccc(OCCN3CCCCC3)cc2)c2ccc(OCCN3CCCCC3)cc2)c1`: the growth in assay [1] is -42.4% (active); in assay [2] it was 44.6%; in assay [3], -96.6% (active); in assay [4], -71.2% (active); in assay [5], -81.4% (active); in assay [6], -64.7% (active). The growth in assay [7] was -68.8% (active); in assay [8], -30.9% (active).
With `Cc1ccc(-c2cc3nc(C(Cl)Cl)nc(-c4cccnc4)n3n2)cc1`, the growth in assay [1] is 37.9%; in assay [2], 73.4%; in assay [3], 1.09% (active); in assay [4], 0.933% (active); in assay [5], 41.5%; in assay [6] it was 6.32% (active). The growth in assay [7] is -53.9% (active); in assay [8] it was -35.4% (active).
As for `COc1ccc(C2=C(c3cc(OC)c(OC)c(OC)c3)C(=O)CC2)cc1`, the growth was 60.5% in assay [1]; 28.3% in assay [2]; -19.2% (active) in assay [3]; 19.3% in assay [4]; 16.3% in assay [5]; 6.43% (active) in assay [6]. Also, the growth is -11.3% (active) in assay [7] and 5.46% (active) in assay [8].
In the case of `C=C(C)[C@@H]1CC[C@]2(C(=O)N3CCNCC3)CC[C@]3(C)[C@H](CC[C@@H]4[C@@]5(C)C/C(=C/c6ccncc6)C(=O)C(C)(C)[C@@H]5CC[C@]43C)[C@@H]12`, the growth in assay [1] was 102%; in assay [2] it was 105%; in assay [3], 105%; in assay [4], 109%; in assay [5], 79.7%; in assay [6], 102%. Also, the growth in assay [7] and in assay [8] was 109% in each case.
Turning to `S=C(S)NCCc1c[nH]c2ccccc12`, the growth in assay [1] is 88%; in assay [2] it was 92.6%; in assay [3] it was 103%; in assay [4], 101%; in assay [5], 94.4%; in assay [6] it was 96.1%. The figures for the growth in assay [7] and in assay [8] were 115% and 96.7%, respectively.
Take `COc1ccc(C(=O)N2NC(=O)/C(=C/c3cn(-c4ccccc4)nc3-c3ccccc3)N=C2c2ccccc2)cc1`: the growth in assay [1] was 97.6%; in assay [2], 106%; in assay [3] it was 92.2%; in assay [4] it was 109%; in assay [5], 98.9%; in assay [6] it was 95.2%. Moreover, the growth in assay [7] is 107%; in assay [8] it was 99.1%.
`Oc1ccccc1/C=N/NC(=S)NC1CC2C=CC1C2` (centres undefined): the growth in assay [1] is 79.9%; in assay [2] it was 61%; in assay [3] it was 11.9%; in assay [4], 45.5%; in assay [5], 80.7%; in assay [6], 42.9%. Moreover, the growth in assay [7] was 66.5%; in assay [8], 53%.
Consider `O=C(CCl)N(C1CCCCC1)C1CCCCC1`, for which the growth in assay [1] was 101%; in assay [2] it was 97.4%; in assay [3] it was 106%; in assay [4], 113%; in assay [5], 96.7%; in assay [6], 101%. The growth in assay [7] was 107%; in assay [8], 112%.
Regarding `CCOC(=O)C1C(=O)C=C(c2ccc(OC)cc2)CC1c1sc(N(C)Cc2ccccc2)nc1Cl` (centres undefined), the growth was 64.2% in assay [1]; 94.4% in assay [2]; 85.1% in assay [3]; 82.9% in assay [4]; 83.5% in assay [5]; 71.9% in assay [6]. Further, the growth in assay [7] is 98.9%; in assay [8], 81.4%.
With `Fc1ccc(Nc2nc(NCCNc3ccnc4cc(Cl)ccc34)nc(N3CCOCC3)n2)cc1`, the growth in assay [1] is 83.3%; in assay [2], 81.9%; in assay [3], 28.2%; in assay [4] it was 47.1%; in assay [5] it was 55%; in assay [6], 37.3%. Also, the results for the growth in assay [7] and in assay [8] were -51.2% (active) and 78.6%, respectively.
Turning to `Cc1ccc(Cc2c(C=O)nc(N)[nH]c2=O)c2ccccc12`, the growth was 95.5% in assay [1]; 87.9% in assay [2]; 107% in assay [3]; 103% in assay [4]; 103% in assay [5]; 88.2% in assay [6]. For the same molecule, the growth in assay [7] is 101%; in assay [8], 102%.
For `COc1ccc(C2C=C(c3ccc(Cl)cc3)N=C3SC=C(C)N32)c(Br)c1` (centres undefined), the growth in assay [1] is 39.3%; in assay [2] it was 19.7%; in assay [3] it was 9.2% (active); in assay [4], 24.2%; in assay [5] it was 10.2%; in assay [6] it was 16%.
For the molecule `S=c1[nH]nc(-c2cc3ccc2CCc2ccc(cc2)CC3)n1C1CC1`, the growth in assay [1] was 97.7%; in assay [2], 107%; in assay [3] it was 97.3%; in assay [4] it was 99.8%; in assay [5], 90.5%; in assay [6], 92.3%. Also, the figures for the growth in assay [7] and in assay [8] were 115% and 99.6%, respectively.
